From PMC7862700, “An all-to-all approach to the identification of sequence-specific readers for epigenetic DNA modifications on cytosine”

Key:
Assay in all cases: DAPPL (digital affinity profiling via proximity ligation, sequencing); 10 mM Tris-HCl pH 7.5, 50 mM NaCl, 1 mM DTT, 4% glycerol, room temperature, 30 min; GST-TFs on glutathione beads, 16-mer random dsDNA library, 0.1% formaldehyde crosslink after washing; high values mean tight binding
Conditions in all cases: protein: recombinant; tags: N-terminal GST; dsDNA, one strand shown
ERF = target: T1, ERF (Homo sapiens, UniProt P50548 1-548)
T1 sequence: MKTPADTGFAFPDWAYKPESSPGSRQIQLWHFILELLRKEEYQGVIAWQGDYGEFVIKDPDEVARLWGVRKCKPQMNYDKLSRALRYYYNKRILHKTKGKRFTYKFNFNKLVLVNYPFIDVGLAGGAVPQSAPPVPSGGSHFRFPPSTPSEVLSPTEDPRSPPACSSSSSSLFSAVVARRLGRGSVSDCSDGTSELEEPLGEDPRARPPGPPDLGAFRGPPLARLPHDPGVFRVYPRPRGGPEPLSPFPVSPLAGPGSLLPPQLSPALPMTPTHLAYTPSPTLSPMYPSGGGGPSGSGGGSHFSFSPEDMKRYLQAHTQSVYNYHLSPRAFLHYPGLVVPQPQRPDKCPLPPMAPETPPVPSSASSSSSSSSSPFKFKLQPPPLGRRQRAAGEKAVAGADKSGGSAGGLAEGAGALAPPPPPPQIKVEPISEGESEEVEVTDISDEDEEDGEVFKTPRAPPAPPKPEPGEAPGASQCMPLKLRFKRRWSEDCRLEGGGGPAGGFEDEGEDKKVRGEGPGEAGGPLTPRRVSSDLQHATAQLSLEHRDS
Method in brief: (§1)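 Pools of DNA-barcoded human transcription factors, expressed in yeast as GST fusions on glutathione beads and combined with a tag-only sample, were incubated with 200 nmole of a 16-mer random double-stranded DNA library. Incubation took 30 min at room temperature in Tris/NaCl/DTT/glycerol buffer and was followed by washing, 0.1% formaldehyde crosslinking, proximity ligation (BsaI/T4 ligase, 1 h, 37 °C), PCR amplification and sequencing on an Illumina NextSeq500. Binding signal is the ratio of a hexamer's read frequency for a factor to its frequency for the tag-only sample.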

ETV3L = target: T2, ETV3L (Homo sapiens, UniProt Q6ZN32 1-361)
T2 sequence: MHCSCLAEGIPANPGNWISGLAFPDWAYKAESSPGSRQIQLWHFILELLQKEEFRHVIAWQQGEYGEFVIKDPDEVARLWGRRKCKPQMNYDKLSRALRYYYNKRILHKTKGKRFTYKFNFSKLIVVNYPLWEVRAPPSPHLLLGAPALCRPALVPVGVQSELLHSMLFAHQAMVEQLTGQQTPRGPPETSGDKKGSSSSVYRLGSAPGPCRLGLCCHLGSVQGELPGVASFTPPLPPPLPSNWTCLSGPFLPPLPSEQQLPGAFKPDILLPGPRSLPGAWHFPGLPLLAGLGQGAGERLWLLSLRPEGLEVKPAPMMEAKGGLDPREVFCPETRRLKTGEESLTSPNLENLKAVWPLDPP
Method in brief: as §1

ETS2 = target: T3, ETS2 (Homo sapiens, UniProt P15036 1-469)
T3 sequence: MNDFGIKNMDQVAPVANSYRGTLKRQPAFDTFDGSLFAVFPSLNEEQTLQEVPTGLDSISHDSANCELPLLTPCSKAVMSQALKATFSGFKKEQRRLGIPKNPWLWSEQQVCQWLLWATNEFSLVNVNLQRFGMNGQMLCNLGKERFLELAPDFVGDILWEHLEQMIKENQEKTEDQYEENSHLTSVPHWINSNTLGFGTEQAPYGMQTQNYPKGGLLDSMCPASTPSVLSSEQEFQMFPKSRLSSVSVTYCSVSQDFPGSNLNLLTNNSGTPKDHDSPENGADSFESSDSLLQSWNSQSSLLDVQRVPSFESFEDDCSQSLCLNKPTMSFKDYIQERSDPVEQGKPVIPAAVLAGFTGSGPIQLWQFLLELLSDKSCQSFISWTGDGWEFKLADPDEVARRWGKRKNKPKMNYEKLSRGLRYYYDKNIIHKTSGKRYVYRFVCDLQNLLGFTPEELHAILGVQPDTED
Method in brief: as §1

SPDEF = target: T4, SPDEF (Homo sapiens, UniProt O95238 1-335)
T4 sequence: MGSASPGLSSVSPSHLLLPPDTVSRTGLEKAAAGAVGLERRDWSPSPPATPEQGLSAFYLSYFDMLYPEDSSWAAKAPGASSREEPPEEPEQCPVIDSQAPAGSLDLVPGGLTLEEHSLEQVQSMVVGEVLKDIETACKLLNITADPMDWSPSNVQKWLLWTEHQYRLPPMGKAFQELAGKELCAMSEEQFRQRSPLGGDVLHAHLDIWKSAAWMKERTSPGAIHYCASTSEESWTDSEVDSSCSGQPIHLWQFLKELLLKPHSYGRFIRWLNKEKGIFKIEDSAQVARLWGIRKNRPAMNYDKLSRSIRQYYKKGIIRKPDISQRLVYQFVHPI
Method in brief: as §1

ETV7 = target: T5, ETV7 (Homo sapiens, UniProt Q9Y603 1-341)
T5 sequence: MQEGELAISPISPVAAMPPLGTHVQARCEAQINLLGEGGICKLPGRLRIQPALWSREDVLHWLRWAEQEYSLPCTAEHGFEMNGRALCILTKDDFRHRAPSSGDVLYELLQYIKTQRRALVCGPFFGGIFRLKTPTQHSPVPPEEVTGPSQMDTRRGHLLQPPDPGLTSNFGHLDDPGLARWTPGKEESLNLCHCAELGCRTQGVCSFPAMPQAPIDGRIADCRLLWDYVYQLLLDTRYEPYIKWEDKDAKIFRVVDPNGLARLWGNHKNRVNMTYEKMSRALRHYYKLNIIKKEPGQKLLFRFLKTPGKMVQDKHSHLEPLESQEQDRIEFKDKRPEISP
Method in brief: as §1

ELF5 = target: T6, ELF5 (Homo sapiens, UniProt Q9UKW6-2 1-255)
T6 sequence: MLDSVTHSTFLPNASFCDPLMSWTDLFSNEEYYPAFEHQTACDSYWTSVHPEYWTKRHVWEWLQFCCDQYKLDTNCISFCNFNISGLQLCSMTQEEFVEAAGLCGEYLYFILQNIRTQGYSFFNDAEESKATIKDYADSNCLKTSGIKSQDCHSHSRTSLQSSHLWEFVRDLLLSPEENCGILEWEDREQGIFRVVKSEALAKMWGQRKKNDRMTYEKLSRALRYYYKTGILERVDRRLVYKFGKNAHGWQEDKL
Method in brief: as §1

ETV3 = target: T7, ETV3 (Homo sapiens, UniProt P41162-2 1-143)
T7 sequence: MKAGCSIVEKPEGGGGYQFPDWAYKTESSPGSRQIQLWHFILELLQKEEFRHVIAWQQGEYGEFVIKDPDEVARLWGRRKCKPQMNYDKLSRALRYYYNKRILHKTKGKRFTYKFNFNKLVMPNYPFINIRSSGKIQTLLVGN
Method in brief: as §1

ETV6 = ETV6 (Homo sapiens, UniProt P41212 1-452)
Method in brief: as §1

ETV6, sequence (P41212 whole entry): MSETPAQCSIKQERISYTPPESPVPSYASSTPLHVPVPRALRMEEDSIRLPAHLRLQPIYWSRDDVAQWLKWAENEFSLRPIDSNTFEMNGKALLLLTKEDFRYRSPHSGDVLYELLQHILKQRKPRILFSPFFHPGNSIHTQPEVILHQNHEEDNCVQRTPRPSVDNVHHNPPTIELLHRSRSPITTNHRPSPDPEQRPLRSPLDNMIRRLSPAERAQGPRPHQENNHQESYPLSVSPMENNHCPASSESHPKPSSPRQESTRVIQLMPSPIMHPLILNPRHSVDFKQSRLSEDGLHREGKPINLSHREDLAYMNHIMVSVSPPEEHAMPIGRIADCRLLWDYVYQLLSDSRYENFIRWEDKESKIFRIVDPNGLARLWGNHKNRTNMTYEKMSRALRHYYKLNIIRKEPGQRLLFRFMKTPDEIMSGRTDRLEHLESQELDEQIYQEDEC

Sequence | binding signal (ERF) | binding signal (ETV3L) | binding signal (ETS2) | binding signal (SPDEF) | binding signal (ETV7) | binding signal (ELF5) | binding signal (ETV3) | binding signal (ETV6)
CACGAT | 1.29 fold enrichment (6-mer frequency, TF over GST control) | 1.23 fold enrichment (6-mer frequency, TF over GST control) | 1.24 fold enrichment (6-mer frequency, TF over GST control) | 1.26 fold enrichment (6-mer frequency, TF over GST control) | 1.32 fold enrichment (6-mer frequency, TF over GST control) | 1.17 fold enrichment (6-mer frequency, TF over GST control) | 1.29 fold enrichment (6-mer frequency, TF over GST control) | 1.27 fold enrichment (6-mer frequency, TF over GST control)
CTTGAT | 1.47 fold enrichment (6-mer frequency, TF over GST control) | 1.42 fold enrichment (6-mer frequency, TF over GST control) | 1.35 fold enrichment (6-mer frequency, TF over GST control) | 1.34 fold enrichment (6-mer frequency, TF over GST control) | 1.28 fold enrichment (6-mer frequency, TF over GST control) | 1.39 fold enrichment (6-mer frequency, TF over GST control) | 1.35 fold enrichment (6-mer frequency, TF over GST control) | 1.24 fold enrichment (6-mer frequency, TF over GST control)
ACTATG | 1.15 fold enrichment (6-mer frequency, TF over GST control) | 1.2 fold enrichment (6-mer frequency, TF over GST control) | 1.3 fold enrichment (6-mer frequency, TF over GST control) | 1.28 fold enrichment (6-mer frequency, TF over GST control) | 1.18 fold enrichment (6-mer frequency, TF over GST control) | 1.16 fold enrichment (6-mer frequency, TF over GST control) | 1.25 fold enrichment (6-mer frequency, TF over GST control) | 1.19 fold enrichment (6-mer frequency, TF over GST control)
ACGACT | 1.15 fold enrichment (6-mer frequency, TF over GST control) | 1.28 fold enrichment (6-mer frequency, TF over GST control) | 1.28 fold enrichment (6-mer frequency, TF over GST control) | 1.19 fold enrichment (6-mer frequency, TF over GST control) | 1.17 fold enrichment (6-mer frequency, TF over GST control) | 1.23 fold enrichment (6-mer frequency, TF over GST control) | 1.22 fold enrichment (6-mer frequency, TF over GST control) | 1.17 fold enrichment (6-mer frequency, TF over GST control)
CTTAGC | 1.25 fold enrichment (6-mer frequency, TF over GST control) | 1.23 fold enrichment (6-mer frequency, TF over GST control) | 1.18 fold enrichment (6-mer frequency, TF over GST control) | 1.15 fold enrichment (6-mer frequency, TF over GST control) | 1.16 fold enrichment (6-mer frequency, TF over GST control) | 1.16 fold enrichment (6-mer frequency, TF over GST control) | 1.22 fold enrichment (6-mer frequency, TF over GST control) | 1.2 fold enrichment (6-mer frequency, TF over GST control)
ATGGCC | 1.27 fold enrichment (6-mer frequency, TF over GST control) | 1.32 fold enrichment (6-mer frequency, TF over GST control) | 1.37 fold enrichment (6-mer frequency, TF over GST control) | 1.32 fold enrichment (6-mer frequency, TF over GST control) | 1.44 fold enrichment (6-mer frequency, TF over GST control) | 1.32 fold enrichment (6-mer frequency, TF over GST control) | 1.39 fold enrichment (6-mer frequency, TF over GST control) | 1.34 fold enrichment (6-mer frequency, TF over GST control)
ATTTAT | 1.51 fold enrichment (6-mer frequency, TF over GST control) | 1.54 fold enrichment (6-mer frequency, TF over GST control) | 1.47 fold enrichment (6-mer frequency, TF over GST control) | 1.4 fold enrichment (6-mer frequency, TF over GST control) | 1.48 fold enrichment (6-mer frequency, TF over GST control) | 1.39 fold enrichment (6-mer frequency, TF over GST control) | 1.41 fold enrichment (6-mer frequency, TF over GST control) | 1.4 fold enrichment (6-mer frequency, TF over GST control)
ATTCCG | 1.58 fold enrichment (6-mer frequency, TF over GST control) | 1.74 fold enrichment (6-mer frequency, TF over GST control) | 1.78 fold enrichment (6-mer frequency, TF over GST control) | 1.85 fold enrichment (6-mer frequency, TF over GST control) | 1.62 fold enrichment (6-mer frequency, TF over GST control) | 2.17 fold enrichment (6-mer frequency, TF over GST control) | 1.89 fold enrichment (6-mer frequency, TF over GST control) | 1.78 fold enrichment (6-mer frequency, TF over GST control)
